This is an account of results in PubChem BioAssay (Tox21).

Structures are written as SMILES. Where “and” joins values, the source holds several entries; their conditions need not be identical. Equal entries are not always repeated. Records with an inconclusive call do not appear. Some compounds were tested as several samples or in several runs, with calls that do not always agree. Calls of active or inactive are those of the source. Unless noted, calls come from the whole dose curve; as a rule, active = well fitted curve in the direction sought with a large enough effect in the repeat runs; inconclusive = weak or mixed curves; inactive = no such curve, though single readings can be large; an effect the other way counts as inactive or inconclusive.

Test [1] is described as follows: qHTS assay to identify small molecule antagonists of the glucocorticoid receptor (GR) signaling pathway - cell viability counter screen (AID 720693). Note: nearly all actives have a fitted effect of over 55% in size. In general terms: qHTS replaces the single test concentration by a dilution series.
Test [2] can be described thus: qHTS assay for identifying genotoxic compounds that show differential cytotoxicity against isogenic chicken DT40 cell lines with known DNA damage response pathways - wild type cell line (AID 743012). Note: nearly all actives have a fitted effect of over 60% in size. Note: potency is the fitted concentration of half-maximal effect. In short, it runs like this:
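Quantitative HTS on parental DT40 cells: 40 h compound treatment at 37 C/5% CO2, with viability then determined by CellTiter-Glo luminescence. Values serve as the DNA repair-proficient reference for differential cytotoxicity.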

A short description of test [3]: qHTS assay for identifying genotoxic compounds that show differential cytotoxicity against isogenic chicken DT40 cell lines with known DNA damage response pathways - Rev3 mutant cell line (AID 743014). Note: nearly all actives have a fitted effect of over 55% in size. Note: potency is the fitted concentration of half-maximal effect.
A short description of test [4]: qHTS assay for identifying genotoxic compounds that show differential cytotoxicity against isogenic chicken DT40 cell lines with known DNA damage response pathways - Rad54/Ku70 mutant cell line (AID 743015). Note: nearly all actives have a fitted effect of over 60% in size. Note: potency is the fitted concentration of half-maximal effect.
Test [5] in a line: qHTS assay to identify small molecule antagonists of the androgen receptor (AR) signaling pathway using the MDA cell line - cell viability counter screen (AID 743041; note: nearly all actives have a fitted effect of over 45% in size). In short, it runs like this:
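Cells were plated at 3,000 per well and left 5 h. Compounds in DMSO were then pinned in, followed by R1881. After 16 h at 37C, CellTiter-Fluor fluorescence gave viability.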

Test [6] deals with Androgen receptor (Homo sapiens) (UniProt P10275). As to the kind of experiment: qHTS assay to identify small molecule antagonists of the androgen receptor (AR) signaling pathway (AID 743035; active = well fitted inhibition curve with a large enough effect in the signal ratio in the repeat runs, not every such curve was filed as active; the % refers to the signal ratio). The gist of the method: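 Cell line: GeneBLAzer AR-UAS-bla GripTite (HEK293). Stimulus: R1881 added after compound. Exposure: 16 h, 37C, 5% CO2. Readout: LiveBLAzer B/G FRET fluorescence after 2 h at room temperature.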

Test [7] shares this target. Description: qHTS assay to identify small molecule agonists of the androgen receptor (AR) signaling pathway (AID 743036; active = well fitted activation curve with a large enough effect in the signal ratio in the repeat runs, with a control signal flat, not every such curve was filed as active; the % refers to the signal ratio). In short, it runs like this:
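AR-UAS-bla HEK293 cells, plated 4 h before dosing, were treated with compound for 16 h at 37C. beta-Lactamase reporter read after 2 h with LiveBLAzer B/G FRET substrate at room temperature.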

For test [8] the target is unchanged. As to the kind of experiment: qHTS assay to identify small molecule agonists of the androgen receptor (AR) signaling pathway using the MDA cell line (AID 743040; note: nearly all actives have a fitted effect of over 20% in size). The gist of the method: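 Cells plated, 5 h at 37C/0% CO2; compound or DMSO pinned; 16 h at 37C; ONE-Glo added; luminescence measured after 30 min at room temperature. Reporter line: MDA-kb2 with MMTV-luciferase responsive to AR and GR.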

Test [9] has the same target. Description: qHTS assay to identify small molecule antagonists of the androgen receptor (AR) signaling pathway using the MDA cell line (AID 743042; note: nearly all actives have a fitted effect of over 55% in size). The gist of the method: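 Antagonist mode: compounds plus R1881 agonist added to MDA-kb2 AR-luc cells, incubated 16 h at 37C. Luciferase reporter luminescence quantified, with multiplexed CellTiter-Fluor readout for cell viability.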

The nature of test [10]: qHTS assay to identify small molecule antagonists of the androgen receptor (AR) signaling pathway - cell viability counter screen (AID 743033; note: nearly all actives have a fitted effect of over 45% in size).

Androgen receptor (Homo sapiens), sequence (P10275 whole entry, looked up): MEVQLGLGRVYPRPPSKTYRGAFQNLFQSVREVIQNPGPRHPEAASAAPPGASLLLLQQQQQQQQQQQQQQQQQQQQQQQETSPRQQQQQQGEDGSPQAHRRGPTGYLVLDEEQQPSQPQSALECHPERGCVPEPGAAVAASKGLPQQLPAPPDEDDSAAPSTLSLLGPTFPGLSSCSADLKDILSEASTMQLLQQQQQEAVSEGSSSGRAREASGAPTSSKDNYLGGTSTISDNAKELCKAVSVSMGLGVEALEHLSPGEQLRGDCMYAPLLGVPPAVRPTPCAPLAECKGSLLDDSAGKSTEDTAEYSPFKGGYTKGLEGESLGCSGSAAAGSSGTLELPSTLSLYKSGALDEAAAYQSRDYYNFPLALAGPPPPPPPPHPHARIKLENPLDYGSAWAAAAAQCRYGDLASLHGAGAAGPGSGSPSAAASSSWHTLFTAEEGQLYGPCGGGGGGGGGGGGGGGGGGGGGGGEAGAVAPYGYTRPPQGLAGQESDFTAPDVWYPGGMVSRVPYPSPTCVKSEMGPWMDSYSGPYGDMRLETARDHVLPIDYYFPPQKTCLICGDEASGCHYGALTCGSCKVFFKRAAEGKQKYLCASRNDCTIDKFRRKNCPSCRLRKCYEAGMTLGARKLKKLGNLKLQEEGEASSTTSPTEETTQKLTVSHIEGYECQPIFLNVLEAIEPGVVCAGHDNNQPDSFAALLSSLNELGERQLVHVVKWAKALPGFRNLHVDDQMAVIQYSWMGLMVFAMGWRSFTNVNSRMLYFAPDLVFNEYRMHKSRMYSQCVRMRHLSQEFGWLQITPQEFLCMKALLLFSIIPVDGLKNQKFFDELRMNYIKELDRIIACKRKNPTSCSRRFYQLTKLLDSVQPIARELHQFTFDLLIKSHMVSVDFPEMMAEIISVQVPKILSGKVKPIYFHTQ

With `CCc1cccc(C)c1N(C(=O)CCl)C(C)COC` (stereo not drawn), the compound was classed as inactive in [1] and in test [5]. In addition, the Potency is 40.8 µM (active) and 10.9 µM (active) in [2]; 16.2 µM (active) and 12.2 µM (active) in [3]; 45.8 µM (active) and 17.2 µM (active) in test [4].
As for `O=c1ccc(=O)[nH][nH]1`, the outcome in [1], in [7], in [8], in test [5] and in test [9] was inactive. Also, the Potency result in [2], in test [3], in test [4] and in test [6] was “inactive” each time.
As for `CCCN(CCC)c1c([N+](=O)[O-])cc(C(F)(F)F)cc1[N+](=O)[O-]`, the call in test [1], in test [10], in [7], in test [8], in [5] and in test [9] was inactive. In addition, the Potency entry in [2], in [3] and in test [6] was “inactive” in each case.
As to `Cc1cccc([N+](=O)[O-])c1`, the compound was classed as inactive in test [1] and in test [5]. The Potency entry in [2], in test [3] and in [4] was “inactive” throughout.
Regarding `CN(C)CCO`, the outcome in test [1] and in test [5] was inactive. Moreover, the Potency result in test [2], in test [3] and in test [4] was “inactive” throughout.
As for `Nc1ccc(Br)cc1`, the outcome in test [1], in test [10] and in test [5] was inactive. For the same compound, the Potency result in [2] and in test [3] was “inactive” in each case.
For the compound `O=C(NC(=O)c1c(F)cccc1F)Nc1cc(Cl)c(OC(F)(F)C(F)C(F)(F)F)cc1Cl` (stereo not drawn), the call in [1], in test [10], in test [7], in test [8] and in test [5] was inactive. The figures for the Potency in test [2] and in test [3] were 3.35 µM (active) and 4.22 µM (active), respectively. In [6], the Potency result was “inactive”.
On to `c1ccc(-c2ccccc2)cc1`, for which the call in test [1], in [7], in test [8], in test [5] and in test [9] was inactive. The Potency result in [2], in [3], in test [4] and in test [6] was “inactive” each time.
For the compound `CC(C#N)CCC#N` (stereo not drawn), the call in [1] and in test [5] was inactive. Moreover, the Potency result in test [2], in test [3] and in test [4] was “inactive” throughout.
With `CCC[CH2][Sn]([Cl])([Cl])[Cl]`, the compound was called inactive in test [1] and in [5]. In addition, the Potency entry in [2], in test [3] and in test [4] was “inactive” throughout.
Take `COC(=O)c1ccccc1C(=O)OC`: the outcome in test [1] and in test [5] was inactive. Moreover, the Potency result in [2], in test [3] and in test [4] was “inactive” in each case.
On to `CCCCN(CCCC)SN(C)C(=O)Oc1cccc2c1OC(C)(C)C2`, for which the compound was called inactive in test [1] and in test [5]. Moreover, the figures for the Potency in test [2], in [3] and in test [4] were 30.6 µM (active), 48.6 µM (active) and 30.6 µM (active), respectively.
For the compound `O=S(=O)(c1ccc(O)cc1)c1ccc(O)cc1`, the compound was called inactive in test [1] and in [5]. In addition, the Potency result in test [2], in test [3] and in test [4] was “inactive” in each case.
With `O=[N+]([O-])c1ccc([As](=O)(O)O)cc1`, the outcome in test [1] and in test [5] was inactive. In addition, the Potency result in test [2], in test [3] and in test [4] was “inactive” each time.
As for `OCCN(CCO)CCO`, the call in test [1], in [10] and in test [5] was inactive. The Potency entry in test [2], in test [3] and in test [4] was “inactive” throughout.
As for `CCOP(=S)(OCC)Oc1cnc2ccccc2n1`, the compound was called inactive in test [1] and in test [5]. Also, the Potency in test [2] is 54.5 µM (active); in [3], 27.3 µM (active); in test [4], 27.3 µM (active).
For the compound `c1ccc2c(c1)oc1ccccc12`, the outcome in [1] and in test [5] was inactive. Also, the Potency entry in [2], in test [3] and in test [4] was “inactive” in each case.
`CC(C)OC(=O)Nc1cccc(Cl)c1`: the compound was called inactive in test [1] and in test [5]. For the same compound, the Potency entry in test [2], in test [3] and in test [4] was “inactive” in each case.
For `COc1ccc2c3c1O[C@H]1[C@@H](O)C=C[C@H]4[C@@H](C2)N(C)CC[C@@]341`, the compound was classed as inactive in test [1] and in [5]. The Potency entry in test [2], in [3] and in [4] was “inactive” in each case.
Regarding `CC(=O)C=C(C)C`, the result in test [1], in test [10] and in test [5] was inactive. For the same compound, the Potency result in test [2] and in test [3] was “inactive” throughout.
Consider `C1CC2OC2CC1C1CO1` (stereo not drawn), for which the call in [1] and in [5] was inactive. Also, the Potency entry in test [2], in test [3] and in test [4] was “inactive” in each case.
In the case of `C[C@]12CC[C@H]3[C@@H](CC[C@@]45O[C@@H]4C(O)=C(C#N)C[C@]35C)[C@@H]1CC[C@@H]2O`, the call in [1] and in test [5] was inactive. Besides, the Potency result in [2] was “inactive and 61.1 µM (active)”; in test [3], “inactive and 27.3 µM (active)”; in [4] it was 30.6 µM (active).
As to `O=c1[nH]c2ccccc2c(=O)o1`, the outcome in [1], in test [10] and in [5] was inactive. Further, the Potency entry in test [2], in [3] and in test [4] was “inactive” in each case.
As for `CN(C)N=O`, the outcome in test [1] and in [5] was inactive. The Potency result in test [2], in test [3] and in test [4] was “inactive” in each case.
In the case of `O=[N+]([O-])c1ccccc1`, the compound was called inactive in [1], in [10] and in test [5]. Further, the Potency entry in test [2], in [3] and in test [4] was “inactive” throughout.
On to `ClCc1cccnc1`, for which the result in test [1], in [10] and in [5] was inactive. For the same compound, the Potency result in test [2] and in test [3] was “inactive” each time.
For the compound `CN1C(=O)CN=C(c2ccccc2)c2cc(Cl)ccc21`, the result in test [1], in test [10] and in [5] was inactive. The Potency result in [2] and in [3] was “inactive” each time.
